# Measured values reported in the supplement of paper PMC13172266.
# Structures can show the parent of a compound that is named as a salt.
# Columns and labels:
# Assay in all cases: cell proliferation relative to vehicle (% of vehicle); higher = less growth inhibition
# Conditions in all cases: 72 h
# [1] = system: U2932 TK216-resistant clone 2
# Summary of the method: (§1)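 Each of 348 targeted inhibitors was tested at 500 nM or 50 nM for 72 h on U2932 cells, both parental and two clones resistant to an ETS-targeting agent. Readout was by MTT with absorbance read on a Cytation 3. Proliferation appears as percent of proliferating cells relative to vehicle (DMSO).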
# [2] = system: U2932 TK216-resistant clone 3
# Summary of the method: as §1
# U2932 parental = system: U2932 parental
# Summary of the method: as §1
Compound,cell proliferation ([1]; 50 nM),cell proliferation ([1]; 500 nM),cell proliferation ([2]; 50 nM),cell proliferation ([2]; 500 nM),cell proliferation (U2932 parental; 50 nM),cell proliferation (U2932 parental; 500 nM)
CCCCc1nc2cc(/C=C/C(=O)NO)ccc2n1CCN(CC)CC [Pracinostat (SB939)],107,54,89.2,64.4,91.7,50.1
O=c1[nH]c(=O)n([C@H]2C[C@H](O)[C@@H](CO)O2)cc1F [Floxuridine],60.3,37.4,95.2,72.5,73.1,34.2
Cc1cc(Nc2nc(N[C@@H](C)c3ncc(F)cn3)ncc2Cl)[nH]n1,116,108,105,117,96.7,91.5
C[C@]1(O)C[C@@H](c2nc(-c3ccc4ccc(-c5ccccc5)nc4c3)c3c(N)nccn32)C1 [OSI-906 (Linsitinib)],104,95.1,95.7,99.4,99.3,99.7
CN1C(=O)C(Cc2c[nH]c3ccccc23)NC1=S (configuration not stated) [Necrostatin-1],103,93.1,95.6,102,95,94.8
CN[C@@H](C)C(=O)N[C@H](C(=O)N1CCC[C@H]1C(=O)Nc1snnc1-c1ccccc1)C1CCCCC1,102,111,97.2,107,95,103
Cc1ccc(Nc2nccc(N(C)c3ccc4c(C)n(C)nc4c3)n2)cc1S(N)(=O)=O [Pazopanib HCl],110,102,101,99.6,95.2,105
O=C(O)c1ccc(-c2c[nH]c3ncc(-c4ccccc4)cc23)cc1C1CCCC1,107,100,97.4,105,105,107
C#Cc1cccc(Nc2ncnc3cc(OC)c(OCCCCCCC(=O)NO)cc23)c1,93.7,43.4,96.3,52.5,89.5,43.9
"CC[C@H](Nc1ncnc2[nH]cnc12)c1nc2cccc(F)c2c(=O)n1-c1ccccc1 [CAL-101 (Idelalisib, GS-1101)]",103,109,97.8,99.3,92.6,96.6
C[C@]12C=CC(=O)C=C1CC[C@@H]1[C@@H]2C(=O)C[C@@]2(C)[C@H]1CC[C@]2(O)C(=O)CO [Prednisone],95.3,94.8,105,102,97.3,100
Cc1nc(-c2ccc(OCC(C)C)c(C#N)c2)sc1C(=O)O [Febuxostat],101,110,106,104,102,103
Cc1ccc(C(=O)N(CCCN)[C@@H](c2nc3cc(Cl)ccc3c(=O)n2Cc2ccccc2)C(C)C)cc1,13,10.8,7.24,5.07,9.61,10.2
COc1nc(OCc2cccc(-c3ccccc3)c2C)ccc1CNCCNC(C)=O [PD-1/PD-L1 inhibitor 2],95.9,89,94.4,82.7,104,91.5
CCS(=O)(=O)N1CC(CC#N)(n2cc(-c3ncnc4[nH]ccc34)cn2)C1,107,118,111,104,104,105
CC1(C)CCC(c2ccc(Cl)cc2)=C(CN2CCN(c3ccc(C(=O)NS(=O)(=O)c4ccc(N[C@H](CCN5CCOCC5)CSc5ccccc5)c(S(=O)(=O)C(F)(F)F)c4)cc3)CC2)C1 [ABT-263 (Navitoclax)],100,62.4,99.4,64.2,91.5,86.6
COc1cc2nccc(Oc3ccc(NC(=O)C4(C(=O)Nc5ccc(F)cc5)CC4)cc3)c2cc1OC,102,98,100,106,95.4,99.2
CC(C)N(C[C@H]1O[C@@H](n2cnc3c(N)ncnc32)[C@H](O)[C@@H]1O)[C@H]1C[C@@H](CCc2nc3cc(C(C)(C)C)ccc3[nH]2)C1,98.8,91.9,97.2,91.6,101,95.4
COC(=O)c1ccc([C@H]2c3[nH]c4ccccc4c3C[C@H](C(=O)OC)N2C(=O)CCl)cc1,85,-2.9,84,-4.49,100,-1.25
Cn1cnc2c(F)c(Nc3ccc(Br)cc3Cl)c(C(=O)NOCCO)cc21 [Selumetinib (AZD6244)],106,95.8,97,90.1,99.3,101
C=CC(=O)N1C/C(=C\c2ccc([N+](=O)[O-])cc2)C(=O)/C(=C/c2ccc([N+](=O)[O-])cc2)C1,31.4,-1.71,30.7,-2.43,34.3,1.03

Compound,cell proliferation ([1]; 50 nM),cell proliferation ([1]; 500 nM),cell proliferation ([2]; 50 nM),cell proliferation ([2]; 500 nM),cell proliferation (U2932 parental; 50 nM),cell proliferation (U2932 parental; 500 nM)
COc1ccc(-c2ccc3c(N4CCOCC4)nc(N4C[C@@H](C)O[C@@H](C)C4)nc3n2)cc1CO,95.3,46.8,98.9,49.3,91.4,57.7
CC1(C)CC[C@]2(NC(=O)C(C)(F)F)CC[C@]3(C)[C@H](C(=O)C=C4[C@@]5(C)C=C(C#N)C(=O)C(C)(C)[C@@H]5CC[C@]43C)[C@@H]2C1 [Omaveloxolone (RTA-408)],95.5,10,103,23.8,93.8,14.7
Cc1ccc(-c2cc(C(F)(F)F)nn2-c2ccc(S(N)(=O)=O)cc2)cc1 [Celecoxib],99.8,95.6,104,98.7,101,100
CCCCOc1c(C(=O)c2c(F)cc(C)cc2F)c[nH]c2nncc1-2,78.8,59.3,92.2,58.9,89.3,77.1
CN(Cc1cnc2nc(N)nc(N)c2n1)c1ccc(C(=O)N[C@@H](CCC(=O)O)C(=O)O)cc1 [Methotrexate],102,37.1,102,67.8,99.4,29.9
Cc1nc(C(=O)NCC(=O)O)c(O)c2ccc(Oc3ccccc3)cc12,102,98.6,104,98.5,98.3,95.4
O=C(Nc1c[nH]nc1-c1nc2ccc(CN3CCOCC3)cc2[nH]1)NC1CC1,90.5,67.5,75.8,60.1,69.3,54.2
CC(C)n1c(/C=C/C(O)CC(O)CC(=O)O)c(-c2ccc(F)cc2)c2ccccc21 (configuration not stated) [Fluvastatin Sodium],97.4,89.5,92.2,102,81.9,83.5
CC[C@]1(O)C[C@H]2CN(CCc3c([nH]c4ccccc34)[C@@](C(=O)OC)(c3cc4c(cc3OC)N(C=O)[C@H]3[C@@](O)(C(=O)OC)[C@H](OC(C)=O)[C@]5(CC)C=CCN6CC[C@]43[C@@H]65)C2)C1 [Vincristine sulfate],9.22,10,7.89,9.97,10.4,13.4
CC(C)(C#N)c1cc(Cn2cncn2)cc(C(C)(C)C#N)c1 [Anastrozole],99.8,108,103,101,105,96.7
CC(C)(C)c1cnc(CSc2cnc(NC(=O)C3CCNCC3)s2)o1,91.1,14.7,77.8,17.2,90.1,12.1
CN1CCC(CNc2ccc3ncc(-c4cccc(OC(F)(F)F)c4)n3n2)CC1 [SGI-1776 free base],103,86.7,105,82.4,95.5,94.1
CN(C)CCOc1ccc(/C(=C(/CCCl)c2ccccc2)c2ccccc2)cc1 [Toremifene Citrate],102,84.4,101,75.1,101,88.8
COc1cc2c(Oc3ccc4[nH]c(C)cc4c3F)ncnc2cc1OCCCN1CCCC1 [Cediranib (AZD2171)],105,92.6,99.8,83,96.7,90.4
CC(C)c1onc(-c2c(Cl)cccc2Cl)c1COc1ccc(/C=C/c2cccc(C(=O)O)c2)c(Cl)c1,105,112,104,105,108,111
C[C@]12CCC(=O)C=C1CC[C@@H]1[C@@H]2[C@@H](O)C[C@@]2(C)[C@H]1CC[C@]2(O)C(=O)CO [Hydrocortisone],95.7,81.2,97.8,85.1,96.1,87.3
"O=c1[nH]cc(F)c(=O)[nH]1 [Fluorouracil (5-Fluoracil, 5-FU)]",102,102,103,106,102,96.2
O=c1[nH]nc(Sc2ncc([N+](=O)[O-])s2)n1-c1ccc2c(c1)OCCO2,98.1,94.6,102,97.9,100,99.3
Nc1cccc2c1C(=O)N(C1CCC(=O)NC1=O)C2=O (configuration not stated) [Pomalidomide],95.8,94.7,91,84.7,93.2,84.3
Cc1cn(-c2cc(NC(=O)c3ccc(C)c(Nc4nccc(-c5cccnc5)n4)c3)cc(C(F)(F)F)c2)cn1 [Nilotinib (AMN-107)],106,110,102,106,103,103
CC[C@@]1(O)C(=O)OCc2c1cc1n(c2=O)Cc2cc3c(CN(C)C)c(O)ccc3nc2-1 [Topotecan HCl],9.75,5,12.8,5.92,11.1,2.71
